# Values joined by “and” are separate entries in the source; they are usually repeats but may differ in a detail not shown here. Equal entries are not always repeated. Results filed as inconclusive are left out. Values without a mark were called inactive. Active and inactive are the calls of the source. Calls follow the shape of the dose curve; as a rule, active = well fitted curve in the direction sought with a large enough effect; inconclusive = small, poorly fitted or top-dose-only effect, or another doubt; inactive = no such curve, though single readings can be large; an effect the other way counts as inactive or inconclusive.
# Assays:
# CRL-7250 = normal cell line; assay: Cytotoxic Profiling of Annotated Libraries Using Quantitative High-Throughput Screening (AID 1296008); settings: Five cell lines viability, CellTiter-Glo ATP luminescence, 48-72 h; max response: hits give low values; also: nearly all actives have a fitted effect of over 60% in size
# Outline: (§1)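 Compounds were pin-transferred onto cells and incubated 48 or 72 hr at 37 degree Celsius, 95% humidity. CellTiter-Glo was added, plates sat 10 min at room temperature, then ATP-coupled luminescence was imaged as the viability read-out.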
# HEK293 = assay: as above; settings: Five cell lines viability, CellTiter-Glo ATP luminescence, 48-72 h; max response: hits give low values
# Outline: as §1
# HaCat [1] = assay: as above; settings: Five cell lines viability, CellTiter-Glo ATP luminescence, 48-72 h; max response: hits give low values
# Outline: as §1
# KB-3-1 = assay: as above; settings: Five cell lines viability, CellTiter-Glo ATP luminescence, 48-72 h; max response: hits give low values
# Outline: as §1
# NIH3T3 [2] = assay: as above; settings: Five cell lines viability, CellTiter-Glo ATP luminescence, 48-72 h; max response: hits give low values
# Outline: as §1
# MCC-13 = assay: qHTS assay to identify novel small-molecules to repurpose for Merkel cell carcinoma treatment (AID 1296009); settings: MCC and control cell lines, CellTiter-Glo viability, 72 h; series mostly up to 46 µM; also: nearly all actives have a fitted effect of over 60% in size
# Outline: (§2)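 qHTS format: cells treated with library compounds in DMSO across 8 (NPC) or 11 (MIPE) concentrations. Readout after 72 hr at 37 degree celsius was CellTiter-Glo luminescence.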
# MCC-26 = assay: as above; settings: MCC and control cell lines, CellTiter-Glo viability, 72 h; series mostly up to 46 µM
# Outline: as §2
# MKL-2 = assay: as above; settings: MCC and control cell lines, CellTiter-Glo viability, 72 h; series mostly up to 46 µM
# Outline: as §2
# NIH3T3 [3] = assay: as above; settings: MCC and control cell lines, CellTiter-Glo viability, 72 h; at 44.8 µM (top of the series) unless noted
# Outline: as §2
# UISO = assay: as above; settings: MCC and control cell lines, CellTiter-Glo viability, 72 h; series mostly up to 46 µM
# Outline: as §2
# WaGa = assay: as above; settings: MCC and control cell lines, CellTiter-Glo viability, 72 h; series mostly up to 46 µM
# Outline: as §2
# MKL-1 = assay: as above; settings: MCC and control cell lines, CellTiter-Glo viability, 72 h; series mostly up to 46 µM
# Outline: as §2
# C33A = assay: Primary qHTS to identify gynecologic anti-cancer compounds using libraries of approved drugs and bioactive compounds (AID 1345084); settings: Gynecologic cancer cell panel viability, ATPlite luminescence, 48 h; series mostly up to 57.5 µM; also: nearly all actives have a fitted effect of over 55% in size
# Outline: (§3)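 ATP-based viability (ATPlite), 1,000 cells/well, 16 h pre-incubation, 48 h compound at 37 C, 5% CO2, 15 min RT before read.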
# HACAT [4] = assay: qHTS assay to identify novel small-molecules to repurpose for Merkel cell carcinoma treatment (AID 1296009); settings: MCC and control cell lines, CellTiter-Glo viability, 72 h; at 44.8 µM (top of the series) unless noted; also: nearly all actives have a fitted effect of over 60% in size
# Outline: as §2
# HEK293T = assay: as above; settings: MCC and control cell lines, CellTiter-Glo viability, 72 h; at 44.8 µM (top of the series)
# Outline: as §2
# CAOV3 = assay: Primary qHTS to identify gynecologic anti-cancer compounds using libraries of approved drugs and bioactive compounds (AID 1345084); settings: Gynecologic cancer cell panel viability, ATPlite luminescence, 48 h; series mostly up to 57.5 µM; also: nearly all actives have a fitted effect of over 55% in size
# Outline: as §3
# % is scaled to controls: 0 for no effect and ±100 for the full control effect; potency is read from the fitted curve at half-maximal effect.
structure (smiles),measurement,setting,value
COC(=O)C1=CO[C@@H](O)[C@@H]2C(CO)=CC[C@@H]12,max response,CRL-7250,0.508%
same,max response,HEK293,4.92%
same,max response,HaCat [1],3.95%
same,max response,KB-3-1,-1.15%
same,outcome,NIH3T3 [2],inactive
same,Potency,MCC-13,inactive
same,Potency,MCC-26,inactive
same,Potency,MKL-2,9350 nM (active)
same,outcome,NIH3T3 [3],inactive
Oc1ccc(C2CCN(c3ccnc4ccccc34)CC2)cc1O,Potency,CRL-7250,4.69 µM (active)
same,Potency,HEK293,13.2 µM (active)
same,max response,HaCat [1],-4.14%
same,max response,NIH3T3 [2],-5.13%
same,Potency,MCC-13,inactive
same,Potency,MCC-26,inactive
same,Potency,UISO,inactive
COc1ccc(-c2nc(N3CCOCC3)c3sc(CN(C)c4ncc(C(=O)NO)cn4)cc3n2)cn1,Potency,CRL-7250,0.059 µM (active)
same,Potency,HEK293,0.0166 µM (active)
same,Potency,HaCat [1],148 nM (active)
same,Potency,KB-3-1,26.4 nM (active)
same,Potency,NIH3T3 [2],118 nM (active)
same,Potency,MCC-13,66.2 nM (active)
same,Potency,MCC-26,52.6 nM (active)
same,Potency,UISO,23.5 nM (active)
same,Potency,WaGa,2.6 nM (active)
CN(C)C1CCN(C(=O)c2ccc(NC(=O)Nc3nc(N4CCOCC4)nc(N4CCOCC4)n3)cc2)CC1,Potency,CRL-7250,0.0006 µM (active)
same,Potency,HEK293,0.142 µM (active)
same,Potency,HaCat [1],252 nM (active)
same,Potency,KB-3-1,50.2 nM (active)
same,Potency,NIH3T3 [2],93.5 nM (active)
same,Potency,MCC-26,833 nM (active)
same,Potency,MKL-1,132 nM (active)
same,Potency,MKL-2,296 nM (active)
same,Potency,UISO,26.4 nM (active)
same,Potency,WaGa,105 nM (active)
same,Potency,C33A,178 nM (active)
O=C(O)c1ccc(-c2c[nH]c3ncc(-c4ccccc4)cc23)cc1C1CCCC1,max response,CRL-7250,-5.06%
same,outcome,HEK293,inactive
same,outcome,HaCat [1],inactive
same,outcome,KB-3-1,inactive
same,outcome,HACAT [4],inactive
same,outcome,HEK293T,inactive
same,Potency,MCC-13,inactive
same,Potency,MCC-26,inactive
same,Potency,MKL-1,inactive
same,Potency,UISO,inactive
same,Potency,WaGa,inactive
CCOC(CN1C(=O)[C@](CC(=O)Nc2ccc(C)cc2)(NC(=O)Nc2ccc(C)cc2)c2ccccc21)OCC,max response,CRL-7250,2.73%
same,max response,HEK293,-3.95%
same,max response,HaCat [1],-19.2%
same,max response,KB-3-1,-11%
same,max response,NIH3T3 [2],-3.18%
same,Potency,MCC-13,inactive
same,Potency,MKL-1,inactive
same,Potency,UISO,inactive
same,Potency,WaGa,inactive
C[C@H](NC(=O)c1sccc1OCc1ccc(Cl)cc1)c1ccccc1,Potency,CRL-7250,29.6 µM (active)
same,Potency,HEK293,16.6 µM (active)
same,Potency,KB-3-1,20900 nM (active)
same,max response,NIH3T3 [2],-27.6%
same,Potency,MCC-13,inactive
same,Potency,MCC-26,inactive
same,Potency,MKL-1,inactive
CC(C)(Cc1ccc2ccccc2c1)NC[C@@H](O)COc1cccc(Cl)c1C#N,outcome,CRL-7250,inactive
same,max response,HEK293,-1.92%
same,max response,HaCat [1],-22.6%
same,max response,KB-3-1,2.48%
same,max response,NIH3T3 [2],-24.7%
same,Potency,MCC-13,inactive
same,Potency,MKL-1,inactive
same,Potency,UISO,inactive
CC(=O)Nc1ccc([C@H](C)C(=O)Nc2ncc(C(C)C)s2)cc1,Potency,CRL-7250,2.35 µM (active) and 1.84 µM (active)
same,Potency,HEK293,4.69 µM (active) and 4.11 µM (active)
same,Potency,HaCat [1],10.5 µM (active) and 18.4 µM (active)
same,Potency,KB-3-1,5170 nM (active)
same,Potency,NIH3T3 [2],8.33 µM (active) and 9.2 µM (active)
same,Potency,MKL-2,9350 nM (active)
same,Potency,UISO,7430 nM (active)
same,Potency,C33A,20000 nM (active)
same,Potency,CAOV3,inactive
O=C(Nc1cccc(Br)c1)c1cccc(S(=O)(=O)N2CCCCCC2)c1,Potency,CRL-7250,23.1 µM (active)
same,Potency,HEK293,13.2 µM (active) and 9.2 µM (active)
same,max response,HaCat [1],4.06% and -1.39%
same,max response,NIH3T3 [2],-21.3%
same,Potency,MCC-13,inactive
same,Potency,MCC-26,inactive
same,Potency,MKL-1,inactive
same,Potency,MKL-2,inactive
same,Potency,WaGa,inactive
same,Potency,CAOV3,inactive
CO[C@@H](C(=O)N1Cc2[nH]nc(NC(=O)c3ccc(N4CCN(C)CC4)cc3)c2C1)c1ccccc1,Potency,CRL-7250,5.26 µM (active)
same,Potency,HEK293,4.18 µM (active)
same,Potency,HaCat [1],2350 nM (active)
same,Potency,KB-3-1,11800 nM (active)
same,Potency,NIH3T3 [2],14800 nM (active)
same,Potency,MKL-2,inactive
same,Potency,UISO,inactive
CC[C@H]1OC(=O)[C@H](C)[C@@H](O[C@H]2C[C@@](C)(OC)[C@@H](O)[C@H](C)O2)[C@H](C)[C@@H](O[C@@H]2O[C@H](C)C[C@H](N(C)C)[C@@H]2O)[C@](C)(O)C[C@@H](C)CN(C)[C@H](C)[C@@H](O)[C@]1(C)O,outcome,CRL-7250,inactive
same,outcome,HaCat [1],inactive
same,outcome,KB-3-1,inactive
same,outcome,NIH3T3 [2],inactive
same,outcome,HACAT [4],inactive
same,Potency,MCC-13,inactive
same,Potency,MCC-26,inactive
same,Potency,MKL-1,inactive
same,outcome,NIH3T3 [3],inactive
same,Potency,UISO,inactive
same,Potency,WaGa,inactive
Cn1cc(C=C2C(=O)Nc3cccnc32)c2ccccc21,max response,CRL-7250,-3.71%
same,max response,HaCat [1],-0.233%
same,max response,KB-3-1,5.23%
same,max response,NIH3T3 [2],-5.8%
same,Potency,MCC-13,inactive
same,Potency,MCC-26,inactive
same,Potency,MKL-1,inactive
same,Potency,MKL-2,inactive
same,Potency,UISO,inactive
same,Potency,WaGa,inactive

# Source: PubChem BioAssay (NCATS)
